A short description of experiment [1]: qHTS assay to identify aromatase inhibitors - cell viability counter screen (AID 743084).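 Further: cells stimulated with testosterone during compound exposure; nearly all actives have a fitted effect of over 55% in size.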
Experiment [2] deals with Aryl hydrocarbon receptor (Homo sapiens) (UniProt P35869). As to the kind of experiment: qHTS assay to identify small molecule that activate the aryl hydrocarbon receptor (AhR) signaling pathway (AID 743085). Further: nearly all actives have a fitted effect of over 15% in size. Further: potency means the concentration at half of the fitted maximal effect.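 On activation: HG2L7.5c1 human HepG2 liver cells with stably integrated DRE-driven firefly reporter; series mostly up to about 70 µM.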 In outline:
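Steps: seed HepG2-AhR-luc cells; allow 5 h at 37C; pin-transfer test compound or vehicle; incubate 24 h at 37C; add viability dye (30 min, 37C) and read fluorescence; add luciferase substrate (30 min, RT) and read luminescence.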
Background: Quantitative high-throughput screening tests each substance at several concentrations.

Experiment [3] in a line: qHTS assay to identify small molecule that activate the aryl hydrocarbon receptor (AhR) signaling pathway - cell viability counter screen (AID 743086).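 Further: HepG2 liver cells carrying the AhR DRE luciferase reporter; series mostly up to about 70 µM; nearly all actives have a fitted effect of over 45% in size.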 In outline:
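HepG2-AhR-luc (HG2L7.5c1) cells, 4000/well, treated 24 h at 37 C with compound; viability measured as CellTiter-Fluor fluorescence after 30 min in the same wells as the luciferase read.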

Experiment [4] is described as follows: qHTS assay for small molecule agonists of the antioxidant response element (ARE) signaling pathway (AID 743202; active means well fitted activation curve with a large enough effect in the signal ratio in the repeat runs, not every such curve was filed as active; the % refers to the signal ratio; further: potency means the concentration at half of the fitted maximal effect). The procedure, abridged: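 HepG2 ARE-bla cells; 16 h treatment at 37 C; FRET-based beta-lactamase fluorescence read after 2 h substrate incubation at room temperature.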
A short description of experiment [5]: qHTS assay for small molecule agonists of the antioxidant response element (ARE) signaling pathway - cell viability counter screen (AID 743203; calls by dose curve; further: nearly all actives have a fitted effect of over 55% in size). In outline: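 Viability counter screen: CellTiter-Glo luminescence, read after 30 min at room temperature, in ARE-bla HepG2 wells. Compound exposure lasted 16 h at 37C/5% CO2, following a 5 h pre-incubation of the cells after plating.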

Experiment [6] can be described thus: qHTS assay to identify small molecule agonists of the peroxisome proliferator-activated receptor delta (PPARd) signaling pathway - cell viability counter screen (AID 743211). Further: nearly all actives have a fitted effect of over 55% in size. In outline: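 Viability of GeneBLAzer PPARd UAS-bla HEK293H cells was assessed after 17 h compound incubation at 37C, using CellTiter-Glo reagent added after the reporter read and luminescence recorded 30 min later.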

Experiment [7] can be described thus: qHTS assay to identify small molecule agonists of the farnesoid-X-receptor (FXR) signaling pathway - cell viability counter screen (AID 743218). Further: nearly all actives have a fitted effect of over 45% in size. In outline: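 Viability counter screen in the same wells: CellTiter-Glo luminescence, 30 min room-temperature incubation, measured after the beta-lactamase read. Cells were GeneBLAzer FXR-UAS-bla HEK 293T, compound-treated 16 h at 37C.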

Experiment [8] in a line: qHTS assay to identify small molecule antagonists of the farnesoid-X-receptor (FXR) signaling pathway - cell viability counter screen (AID 743221; active means well fitted cell-killing curve with a large enough effect in the repeat runs, not every such curve was filed as active; further: nearly all actives have a fitted effect of over 50% in size). The procedure, abridged:
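Quantitative HTS of the Tox21 10K library run in parallel with the beta-lactamase reporter read. HEK 293T cells carrying a UAS-driven bla reporter got compound and 50 uM CDCA (final) for 16 h; ATP-based luminescence followed.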

For experiment [9], the target named is Vitamin D3 receptor (Homo sapiens) (UniProt P11473). As to the kind of experiment: qHTS assay to identify small molecule agonists of the vitamin D receptor (VDR) signaling pathway (AID 743222; calls by dose curve). The procedure, abridged: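 Agonist mode, beta-lactamase reporter: fluorescence from LiveBLAzer B/G FRET substrate (2 h, room temperature) read after 16 h compound treatment at 37 C of VDR-bla cells, which were pre-incubated 4 h after seeding.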
Vitamin D3 receptor (Homo sapiens), sequence (P11473 whole entry, looked up): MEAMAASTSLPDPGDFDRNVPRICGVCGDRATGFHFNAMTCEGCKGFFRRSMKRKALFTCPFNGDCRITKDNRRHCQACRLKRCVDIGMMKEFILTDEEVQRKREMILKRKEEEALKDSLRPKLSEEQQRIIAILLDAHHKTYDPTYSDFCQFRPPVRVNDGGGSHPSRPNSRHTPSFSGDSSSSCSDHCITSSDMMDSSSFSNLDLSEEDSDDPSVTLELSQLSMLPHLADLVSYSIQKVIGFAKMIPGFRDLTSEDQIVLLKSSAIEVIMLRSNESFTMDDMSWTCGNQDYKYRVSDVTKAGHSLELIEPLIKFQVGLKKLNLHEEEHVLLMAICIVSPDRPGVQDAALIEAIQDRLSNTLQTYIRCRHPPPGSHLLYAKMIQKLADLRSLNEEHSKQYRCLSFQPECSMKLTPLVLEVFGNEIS

Experiment [10] addresses Peroxisome proliferator-activated receptor gamma (Homo sapiens) (UniProt P37231). Kind of experiment: qHTS assay to identify small molecule antagonists of the peroxisome proliferator-activated receptor gamma (PPARg) signaling pathway (AID 743191; calls by dose curve; further: nearly all actives have a fitted effect of over 30% in size; further: potency means the concentration at half of the fitted maximal effect). The procedure, abridged:
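GeneBLAzer PPARg UAS-bla HEK293H cells, 5 h post-plating, exposed to compounds 17 h at 37C. LiveBLAzer B/G FRET substrate added for 1 h at room temperature; beta-lactamase reporter read by fluorescence intensity.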

In experiment [11] the target is Peroxisome proliferator-activated receptor delta (Homo sapiens) (UniProt Q03181). Kind of experiment: qHTS assay to identify small molecule agonists of the peroxisome proliferator-activated receptor delta (PPARd) signaling pathway (AID 743212; calls by dose curve). The procedure, abridged:
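Tox21 library screened in GeneBLAzer PPARd UAS-bla HEK293H cells. After compound treatment at 37 C, a FRET-based beta-lactamase substrate was applied for 2 h and fluorescence recorded.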

In experiment [12] the target is Bile acid receptor (Homo sapiens) (UniProt Q96RI1). Kind of experiment: qHTS assay to identify small molecule antagonists of the farnesoid-X-receptor (FXR) signaling pathway (AID 743217; active means well fitted inhibition curve with a large enough effect in the signal ratio in the repeat runs, not every such curve was filed as active; the % refers to the signal ratio; further: potency means the concentration at half of the fitted maximal effect). The procedure, abridged:
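Antagonist mode: chenodeoxycholic acid at 50 uM final stimulates a UAS-driven beta-lactamase reporter in HEK 293T FXR-bla cells during 16 h, 37C compound exposure. Read-out is FRET substrate fluorescence after 2 h at room temperature.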

For experiment [13] the target is unchanged. Kind of experiment: qHTS assay to identify small molecule agonists of the farnesoid-X-receptor (FXR) signaling pathway (AID 743220; active means well fitted activation curve with a large enough effect in the signal ratio in the repeat runs, not every such curve was filed as active; the % refers to the signal ratio). The procedure, abridged:
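FXR-UAS-bla HEK 293T cells carrying a UAS-driven beta-lactamase reporter were plated for 5 h at 37C/5% CO2, then exposed to DMSO-dissolved Tox21 10K compounds for 16 h at 37C. A LiveBLAzer B/G FRET substrate was loaded for 2 h at room temperature before fluorescence reading.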

Experiment [14] can be described thus: qHTS assay to identify small molecule antagonists of the peroxisome proliferator-activated receptor gamma (PPARg) signaling pathway - cell viability counter screen (AID 743194). Further: nearly all actives have a fitted effect of over 55% in size. The procedure, abridged: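 Cytotoxicity counter screen in PPARg-bla HEK293H cells, same wells as reporter assay. Compounds plus 50 nM rosiglitazone (final) for 17 h at 37 C, then viability read by CellTiter-Glo luminescence.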

Experiment [15] can be described thus: qHTS assay for small molecule activators of the heat shock response signaling pathway (AID 743210; active means well fitted activation curve with a large enough effect in the signal ratio in the repeat runs, with a control signal flat, not every such curve was filed as active; the % refers to the signal ratio;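 further: HeLa cells with beta-lactamase reporter driven by heat shock elements; series mostly up to about 63 µM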). In outline:
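Following overnight attachment, HSE-bla HeLa cells received test compounds for 5 h at 37 C; beta-lactamase activity was then detected via FRET substrate fluorescence.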

For experiment [16], the target named is Peroxisome proliferator-activated receptor delta (Homo sapiens) (UniProt Q03181). Kind of experiment: qHTS assay to identify small molecule antagonists of the peroxisome proliferator-activated receptor delta (PPARd) signaling pathway (AID 743215; active means well fitted inhibition curve with a large enough effect in the signal ratio in the repeat runs, not every such curve was filed as active; the % refers to the signal ratio; further: series mostly up to about 62 µM). In outline:
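Agonist L165041 (300 nM final) added with compound to PPARd-bla HEK293H UAS-bla reporter cells; 17 h incubation at 37 C. Read-out: LiveBLAzer FRET substrate, 2 h at room temperature, fluorescence intensity.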

For experiment [17], the target named is Vitamin D3 receptor (Homo sapiens) (UniProt P11473). Kind of experiment: qHTS assay to identify small molecule antagonists of the vitamin D receptor (VDR) signaling pathway (AID 743223; active means well fitted inhibition curve with a large enough effect in the signal ratio in the repeat runs, not every such curve was filed as active; the % refers to the signal ratio). The procedure, abridged: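 Fluorescence from LiveBLAzer B/G FRET substrate, read after 2 h at room temperature, reflects beta-lactamase reporter activity in VDR-bla cells treated 16 h at 37C with compounds and agonist 1alpha,25-dihydroxyvitamin D3 (3 nM final).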

A short description of experiment [18]: qHTS assay to identify small molecule antagonists of the peroxisome proliferator-activated receptor delta (PPARd) signaling pathway - cell viability counter screen (AID 743213). Further: nearly all actives have a fitted effect of over 50% in size. In outline:
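Agonist-stimulated (L165041, 300 nM final) HEK293H PPARd UAS-bla cells are exposed to compounds for 17 h at 37 C, and ATP-based luminescence (CellTiter-Glo) from the same wells reports cytotoxicity.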

A short description of experiment [19]: qHTS assay for small molecule activators of the heat shock response signaling pathway - cell viability counter screen (AID 743209). Further: nearly all actives have a fitted effect of over 50% in size. The procedure, abridged:
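Cytotoxicity counter screen run in the same wells as the heat-shock bla reporter assay: HeLa HSE-bla cells, 5 h compound exposure at 37 C, viability read by CellTiter-Glo luminescence.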

Experiment [20] addresses Peroxisome proliferator-activated receptor gamma (Homo sapiens) (UniProt P37231). As to the kind of experiment: qHTS assay to identify small molecule agonists of the peroxisome proliferator-activated receptor gamma (PPARg) signaling pathway (AID 743094; active means well fitted activation curve with a large enough effect in the signal ratio in the repeat runs, not every such curve was filed as active; the % refers to the signal ratio). In outline:
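Agonist activity was taken from a beta-lactamase reporter (FRET substrate, 1 h at room temperature) in HEK293H cells carrying a PPARg UAS-bla construct. Compounds in DMSO were incubated 17 h at 37C after a 5 h cell pre-incubation.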

Experimental findings from PubChem BioAssay (Tox21) are described below.

Records with an inconclusive call do not appear. Unmarked numbers belong to inactive results. Active and inactive are the calls of the source. Unless noted, the call rests on the fitted dose curve; in most records, active means well fitted curve in the direction sought with a large enough effect in the repeat runs; inconclusive means weak or mixed curves; inactive means no such curve, though single readings can be large; an effect the other way counts as inactive or inconclusive.
On the % scale 0 is the no-effect control and ±100 the full control effect.

Bile acid receptor (Homo sapiens), sequence (Q96RI1 whole entry, looked up): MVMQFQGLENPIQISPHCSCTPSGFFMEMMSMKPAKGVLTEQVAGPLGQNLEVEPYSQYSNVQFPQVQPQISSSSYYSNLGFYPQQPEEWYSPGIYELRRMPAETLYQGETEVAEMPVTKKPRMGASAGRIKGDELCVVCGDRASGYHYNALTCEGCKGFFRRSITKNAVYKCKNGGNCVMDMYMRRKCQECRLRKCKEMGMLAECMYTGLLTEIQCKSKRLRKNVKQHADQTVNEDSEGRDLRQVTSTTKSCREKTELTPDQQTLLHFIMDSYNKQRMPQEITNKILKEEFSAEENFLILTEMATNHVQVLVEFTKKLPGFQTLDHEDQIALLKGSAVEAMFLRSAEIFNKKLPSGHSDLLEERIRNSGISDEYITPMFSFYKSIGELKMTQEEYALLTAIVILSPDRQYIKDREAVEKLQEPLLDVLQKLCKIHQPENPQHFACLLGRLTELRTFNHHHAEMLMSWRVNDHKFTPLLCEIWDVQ
Peroxisome proliferator-activated receptor gamma (Homo sapiens), sequence (P37231 whole entry, looked up): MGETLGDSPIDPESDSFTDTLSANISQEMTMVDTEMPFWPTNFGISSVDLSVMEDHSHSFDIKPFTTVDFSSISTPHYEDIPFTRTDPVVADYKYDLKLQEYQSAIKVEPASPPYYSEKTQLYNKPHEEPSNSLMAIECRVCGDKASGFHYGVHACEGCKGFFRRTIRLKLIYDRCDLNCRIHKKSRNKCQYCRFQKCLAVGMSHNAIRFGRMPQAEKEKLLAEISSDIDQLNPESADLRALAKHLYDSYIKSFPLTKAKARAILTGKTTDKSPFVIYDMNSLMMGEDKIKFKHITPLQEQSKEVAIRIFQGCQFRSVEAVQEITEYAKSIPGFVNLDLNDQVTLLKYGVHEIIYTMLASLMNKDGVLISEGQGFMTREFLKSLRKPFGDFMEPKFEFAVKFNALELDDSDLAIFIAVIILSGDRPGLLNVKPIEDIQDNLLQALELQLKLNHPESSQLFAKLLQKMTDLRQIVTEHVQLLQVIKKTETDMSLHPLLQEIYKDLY
Aryl hydrocarbon receptor (Homo sapiens), sequence (P35869 whole entry, looked up): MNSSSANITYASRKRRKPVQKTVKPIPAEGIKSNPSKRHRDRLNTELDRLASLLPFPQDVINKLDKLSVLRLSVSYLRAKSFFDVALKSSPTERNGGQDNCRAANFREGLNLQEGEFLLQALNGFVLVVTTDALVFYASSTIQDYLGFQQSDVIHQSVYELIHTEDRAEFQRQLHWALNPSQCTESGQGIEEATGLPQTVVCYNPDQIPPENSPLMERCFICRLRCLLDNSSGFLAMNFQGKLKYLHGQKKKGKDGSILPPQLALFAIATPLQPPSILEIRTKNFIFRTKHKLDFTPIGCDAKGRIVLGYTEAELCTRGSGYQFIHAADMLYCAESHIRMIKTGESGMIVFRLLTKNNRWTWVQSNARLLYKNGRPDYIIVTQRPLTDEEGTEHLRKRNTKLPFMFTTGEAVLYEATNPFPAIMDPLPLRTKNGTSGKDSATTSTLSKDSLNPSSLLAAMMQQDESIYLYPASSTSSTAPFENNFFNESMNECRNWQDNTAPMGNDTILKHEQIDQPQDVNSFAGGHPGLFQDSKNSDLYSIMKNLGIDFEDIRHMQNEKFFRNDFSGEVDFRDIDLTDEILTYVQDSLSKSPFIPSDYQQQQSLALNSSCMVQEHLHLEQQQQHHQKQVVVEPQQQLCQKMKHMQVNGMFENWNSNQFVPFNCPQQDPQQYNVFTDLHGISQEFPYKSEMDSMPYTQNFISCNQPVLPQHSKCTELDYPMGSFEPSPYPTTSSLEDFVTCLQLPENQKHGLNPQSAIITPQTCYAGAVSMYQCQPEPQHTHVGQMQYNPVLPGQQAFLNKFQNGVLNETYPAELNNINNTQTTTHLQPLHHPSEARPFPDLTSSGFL
Peroxisome proliferator-activated receptor delta (Homo sapiens), sequence (Q03181 whole entry, looked up): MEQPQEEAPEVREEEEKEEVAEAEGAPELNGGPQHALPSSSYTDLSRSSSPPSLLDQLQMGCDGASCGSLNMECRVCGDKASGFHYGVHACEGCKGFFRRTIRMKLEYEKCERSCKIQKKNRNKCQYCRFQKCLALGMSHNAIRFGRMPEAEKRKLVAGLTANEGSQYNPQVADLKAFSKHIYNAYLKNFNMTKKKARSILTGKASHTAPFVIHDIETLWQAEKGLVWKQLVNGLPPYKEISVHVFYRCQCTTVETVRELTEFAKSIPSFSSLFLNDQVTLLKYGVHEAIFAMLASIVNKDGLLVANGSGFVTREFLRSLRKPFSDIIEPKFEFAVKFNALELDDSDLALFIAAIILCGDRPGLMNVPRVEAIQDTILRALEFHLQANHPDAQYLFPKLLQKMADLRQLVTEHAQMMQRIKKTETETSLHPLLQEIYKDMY

`COCCOc1cc2cc(C(=O)NC3CCN(C(C)C)CC3)n(CC(=O)Nc3ccc(Cl)cn3)c2cn1`: the Potency entry in experiment [1], in [3], in experiment [4], in [5], in experiment [6] and in experiment [7] was “inactive” in each case. Besides, the Potency result in [8] and in experiment [9] was “inactive” in each case. The Potency in [2] was 48 µM (active).

On to `COc1c(C)c2c(c(O)c1C/C=C(\C)CCC(=O)OCCN1CCOCC1)C(=O)OC2`, for which the Potency result in [1], in [2], in experiment [3], in experiment [11], in experiment [13] and in experiment [9] was “inactive” in each case. The Potency is 0.473 µM (active) in [10] and 1.5 µM (active) in experiment [12].

As for `CCCCOC(=O)CC`, the Potency entry in [1], in experiment [2], in experiment [3], in [10], in experiment [14] and in experiment [4] was “inactive” throughout. Moreover, the Potency entry in experiment [5], in [15], in [6], in [11], in experiment [16] and in experiment [12] was “inactive” in each case. For the same compound, the Potency entry in [7], in experiment [13], in experiment [8], in experiment [9] and in [17] was “inactive” each time.

`CCCCCC/C=C\CCCCCCCC(=O)O`: the Potency result in experiment [1], in experiment [2], in experiment [3], in [14], in [4] and in [5] was “inactive” throughout. Besides, the Potency entry in experiment [18], in [16], in [7], in experiment [13], in [8] and in [9] was “inactive” each time. The Potency result in experiment [17] was “inactive”.

`CCCC[P+](C)(CCCC)CCCC`: the Potency result in experiment [1], in [2], in experiment [3], in experiment [14], in experiment [4] and in experiment [5] was “inactive” throughout. For the same compound, the Potency result in experiment [6], in experiment [11], in experiment [18], in experiment [16], in [12] and in experiment [7] was “inactive” each time. Besides, the Potency result in [13], in experiment [8], in experiment [9] and in experiment [17] was “inactive” throughout.

As for `O=C(O)c1cc(-c2ccc(F)cc2F)ccc1O`, the Potency result in experiment [1], in experiment [2], in experiment [3], in [14], in experiment [5] and in experiment [15] was “inactive” each time. The Potency result in experiment [6], in experiment [7] and in [8] was “inactive” throughout. The Potency in experiment [4] was 13.3 µM (active).

With `O=C(O)CN(CCN(CC(=O)O)CC(=O)O)CC(=O)O`, the Potency result in [1], in experiment [2] and in [3] was “inactive” throughout. Moreover, the activity change, negative = cytotoxicity in [14] was 4.6% [at 2.7 µM]; in experiment [19], 20.3% [at 2.7 µM]; in [8], -12.7% [at 2.69 µM]. Also, the activation in experiment [4] is -0.355% [at 3.74 µM]; in experiment [15] it was 0.0247% [at 2.7 µM]. The viability change, negative = cytotoxic in experiment [5] was -5.36% [at 3.74 µM]; in experiment [18], 5.49% [at 2.83 µM]; in experiment [7] it was -17.2% [at 2.7 µM].

Turning to `CCCCCCCC/C=C\CCCCCCCCN`, the Potency entry in experiment [1], in experiment [2], in experiment [3], in experiment [20], in experiment [4] and in experiment [19] was “inactive” in each case. The Potency result in experiment [15], in experiment [6], in [11], in experiment [7], in [8] and in experiment [9] was “inactive” throughout.
